From PubChem BioAssay
HPGD inh: HPGD (human) dehydrogenase inhibition; Potency, µM, inactives show at the highest dose activity change, negative = inhibition, hits mostly inhibitors; actives 4.3% (n = 150,000); P15428; purified HPGD, NADH fluorescence kinetic, PGE2 substrate; AID 894; active means well fitted inhibition curve with a large enough effect, not every such curve was filed as active; inconclusive means small, poorly fitted or top-dose-only effect, or another doubt; inactive means no such curve, though single readings can be large or run the other way; further: potency means the concentration at half of the fitted maximal effect; on the % scale 0 is the no-effect control and ±100 the full control effect
Target sequence (P15428 whole entry, looked up): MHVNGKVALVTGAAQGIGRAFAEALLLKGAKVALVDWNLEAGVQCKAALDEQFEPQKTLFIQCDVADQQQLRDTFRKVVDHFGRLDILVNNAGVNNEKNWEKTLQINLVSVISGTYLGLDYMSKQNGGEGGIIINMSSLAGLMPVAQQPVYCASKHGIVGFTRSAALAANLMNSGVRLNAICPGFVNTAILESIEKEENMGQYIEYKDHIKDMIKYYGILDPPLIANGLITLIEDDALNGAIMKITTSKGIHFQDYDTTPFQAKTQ
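NADH formation kinetics: reaction with 30 uM PGE2 and 1 mM NAD+ (final), 20 nM enzyme, Tris-HCl pH 8 with Tween 20, after 15 min compound preincubation at room temperature. Fluorescence change, last versus first of five reads.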
HttQ103 aggreg: inhibitors of mutant huntingtin aggregate formation in PC12 cells. PC12 HttQ103-GFP aggregates, Acumen cytometry, 40 h. Potency, µM (series often up to 46.1 µM), for the others: at the top dose activity change, negative = inhibition, actives largely listed as inhibitors. actives 1.1% (n = 220,000). AID 1688; further: potency means the concentration at half of the fitted maximal effect; on the % scale 0 is the no-effect control and ±100 the full control effect; nearly all actives have a fitted effect of over 60% in size
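Multiplexed with ATP-based cell death, this channel scores GFP aggregates in PC12 cells expressing inducible HTTex1-Q103-GFP. Induction used 100 nM tebufenozide; compounds were tested in concentration series.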
CBFb RUNX1 block: blocks binding between human CBF-beta and RUNX1 | Q01196+Q13951 | AlphaScreen CBFb-His/RUNX1-biotin binding, biochemical | Potency, µM (highest dose often 59.8 µM), for inactives: top-dose activity, negative = inhibition, hits mostly inhibitors | 230,000 tested, under 10 active | AID 1477; further: % of control where 0% means no effect
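His-tagged CBF-beta and biotinylated RUNX1 (30 nM each) were premixed 20 min at room temperature, exposed to compound for 15 min, then given nickel-chelate and streptavidin AlphaScreen beads (50 ng each). After 90 min, AlphaScreen signal was read.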
HTT ATP protect: Huntington cell model cytoprotection by ATP luminescence; actives 0.14% (n = 230,000); PC12 HTT-Q103 induced, cytoprotection, ATP luminescence, 40 h; Potency, µM (doses to about 56.4 µM), for the others: cytoprotection (ATP increase), hits mostly activators; AID 1471; further: potency means the concentration at half of the fitted maximal effect; % of control where 0% means no effect; nearly all actives have a fitted effect of over 45% in size
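ATP quantification (ATPlite) reports survival of PC12 cells in which tebufenozide, 100 nM final, switches on Htt exon 1 with 103 glutamines linked to GFP; compounds are titrated.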
PNC inhibitor: perinucleolar compartment assembly inhibition; PC3M PTB-GFP, PNC prevalence imaging, 16 h; hits give low values; activity change (PNC), negative = inhibition, % at 10 µM; actives 3.1% (n = 140,000); AID 2417;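 active means readout at or below -70, meaning at least 70% loss of cells showing the perinucleolar compartment, a nuclear body marking cancer cells; inconclusive means readout between -30 and a set limit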;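 further: plate controls were DMSO wells for no effect and camptothecin positive control wells for full effect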
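PC3M cells stably expressing PTB-GFP, 750–1000 cells/well, treated 16 h at 37 °C with compound (23 nl of library stock), in duplicate. After paraformaldehyde fixation and Hoechst stain, imaged at 20x; PNC prevalence scored by image analysis.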
ALDH1A1 block: inhibitors of human aldehyde dehydrogenase 1A1. P00352. Purified ALDH1A1, NADH fluorescence, propionaldehyde substrate. Potency, µM (doses to about 75.3 µM), without a hit: at the top dose activity, negative = inhibition, most hits filed as inhibitors. actives 7.3% (n = 220,000); active means well fitted inhibition curve with a large enough effect, not every such curve was filed as active; inconclusive means small, poorly fitted or top-dose-only effect, or another doubt; inactive means no such curve, though single readings can be large or run the other way;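 further: potency means the concentration at half of the fitted maximal effect; plate controls were no enzyme wells and a reference inhibitor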
Target sequence (P00352 whole entry, looked up): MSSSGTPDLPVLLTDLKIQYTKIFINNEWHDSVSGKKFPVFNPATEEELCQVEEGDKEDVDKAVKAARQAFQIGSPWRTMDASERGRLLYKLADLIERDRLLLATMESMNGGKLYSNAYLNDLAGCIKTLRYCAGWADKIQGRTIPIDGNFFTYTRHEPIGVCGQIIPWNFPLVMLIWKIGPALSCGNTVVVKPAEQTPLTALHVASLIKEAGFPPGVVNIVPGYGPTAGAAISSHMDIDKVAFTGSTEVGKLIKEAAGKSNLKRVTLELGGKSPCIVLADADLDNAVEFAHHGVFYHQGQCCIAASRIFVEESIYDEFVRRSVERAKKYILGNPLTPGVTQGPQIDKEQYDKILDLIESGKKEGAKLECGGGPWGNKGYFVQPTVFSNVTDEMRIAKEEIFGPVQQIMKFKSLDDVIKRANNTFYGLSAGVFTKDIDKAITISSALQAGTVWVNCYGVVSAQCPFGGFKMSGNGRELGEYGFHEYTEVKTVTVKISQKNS
* hit, by the source's call; ? = inconclusive; . = not tested or not shown; [ ] = dose if it differs, or a comment. This is a sample that favours compounds with a hit; in the whole collection about 11% have one here. Unless noted, the call rests on the fitted dose curve; in most records, active means well fitted curve in the direction sought with a large enough effect; inconclusive means small, poorly fitted or top-dose-only effect, or another doubt; inactive means no such curve, though single readings can be large; an effect the other way counts as inactive or inconclusive.

SMILES | HPGD inh | HttQ103 aggreg | CBFb RUNX1 block | HTT ATP protect | PNC inhibitor | ALDH1A1 block
CC1(C)C(c2ccc(Cl)cc2)=[N+]([O-])C2(CCCC/C2=N\O)N1O (centres undefined) | -2.2% | 0.9% | 6.6% | -4.7%[10 µM] | -2.0 | 6.2%
CC(C)N(CC(=O)O)CC(=O)O | 1.5% | . | . | -10.0%[10 µM] | . | ?
COc1cccc(-n2c(CN3CCN(c4ccc(C)cc4)C(C)C3)nc3ccc([N+](=O)[O-])cc3c2=O)c1 (centres undefined) | -5.4% | 0.7% | -2.0% | 14.9%[10 µM] | 25.8 | 25.1µM*
Cc1ccc(NC(=O)CCC(=O)c2cccs2)c(O)c1 | . | 17.0%[9.22 µM] | 1.8% | 6.6%[10 µM] | . | .
COC1CCC(C(=O)c2ccc3nc4c(cc3c2)CCCO4)CC1 (centres undefined) | -13.4% | . | 9.6% | -110.9% | . | -4.1%
O=C(CN1CCN(S(=O)(=O)c2ccc(Br)cc2)CC1)N/N=C/c1cccnc1 | -5.2% | 10.2% | 1.1% | 4.9%[10 µM] | -90.1* | -0.6%
CCOC(=O)COc1ccc2c(C)c(CCN(CC)CC)c(=O)oc2c1Cl | . | 17.7% | 23.0% | 12.7% | . | .
COc1ccc(C(=O)Nc2cccc(OC(=O)c3ccc(C)c(C)c3)c2)cc1 | -12.3% | 11.2% | 1.7% | -40.0% | -8.1 | 5.0%
COc1ccc(CNc2ccc(Br)cc2)cc1 | . | -3.7%[9.22 µM] | -1.2% | 25.1%[10 µM] | . | 7.7%
COCCN(C(=O)C1CCCC1)c1c(N)n(Cc2ccccc2)c(=O)[nH]c1=O | . | -7.3% | -11.4% | . | . | 15.3%
O=C(NCC1CCCO1)c1sc2ccccc2c1Cl (centres undefined) | 8.91µM* | 15.6% | -2.1% | -8.6%[1.9 µM] | 34.3 | ?
CCOc1ccc(Cn2c3ccc(OC)cc3c3nc4ccccc4nc32)cc1 | -14.6% | 7.9% | 12.4% | . | -89.0* | 5.0%
CCCCNC(=S)NNC(=O)c1cccnc1 | -7.7% | -16.2% | 6.8% | -15.1%[10 µM] | -87.3* | 4.9%
O=C(Nc1ccc2c(c1)OCCO2)C1CCN(S(=O)(=O)c2cccc3nsnc23)CC1 | -14.9% | 4.1% | -3.2% | -53.5% | -80.8* | ?
CC1(C)OC(c2ccccc2)=C/C(=C\C=N\NC(=O)c2ccncc2)O1 | . | -6.3%[9.22 µM] | ? | 23.6%[10 µM] | . | .
O=C(CCN1C(=O)C2C3C=CC(C3)C2C1=O)Nc1ccccc1 (centres undefined) | . | 5.8%[9.22 µM] | -1.5% | 3.2%[10 µM] | . | -5.8%
Nc1ccnc2c1ncn2[C@@H]1O[C@H](CO)[C@@H](O)[C@H]1O | . | . | 7.0% | -47.6% | . | 7.3%
Cc1ccc(C2=[N+]([O-])C3(CCCCC/C3=N\O)N(O)C2(C)C)o1 (centres undefined) | -14.5% | -4.8% | 3.5% | 27.3% | -11.2 | 28.2µM*
COc1cccc(C(=O)Oc2cc3c4c(c2)C(C)=CC(C)(C)N4C(=O)C3=O)c1 | 28.2µM* | ? | -16.8% | -88.5% | 46.7 | 8.91µM*
C=C1CC2C3C=C(C)C4=CC(=O)CCC4(C)C3CCC2(C)[C@@]1(OC(C)=O)C(C)=O (some centres undefined) | . | -4.0% | . | 5.0% | . | .
COc1ccc(-c2n[nH]c(=S)n2C2CCCCC2)cc1 | 17.8µM* | -2.6% | -2.4% | -27.4% | ? | ?
CCn1c(SCc2nc(-c3ccccc3)no2)nnc1-c1cccs1 | -10.7% | -26.2% | 2.2% | 4.3% | 41.4 | 8.9%
Clc1nc(CN2CCCCC2)nc2sc3c(c12)CCC3 | . | -9.3% | 2.7% | 12.2%[10 µM] | . | -9.7%
CCOC(=O)C1=NN(C(=O)c2ccccc2)C(O)(c2ccc(C)cc2)C1 (centres undefined) | -5.1% | 17.0% | -8.9% | . | -95.0* | -7.9%
CCC(CC)C(=O)c1c[nH]c(C(=O)O)c1 | . | -0.1% | -12.1% | -7.2% | . | 8.0%
SMILES | HPGD inh | HttQ103 aggreg | CBFb RUNX1 block | HTT ATP protect | PNC inhibitor | ALDH1A1 block
COCCOC(=O)c1c(C)oc2ccc(O)c(CN3CCC(C)CC3)c12 | 3.8% | 14.7%[9.22 µM] | 6.7% | -9.3% | -109.9* | 7.5%
O=C1NC(=Nc2ccccc2)/C(=C/c2ccco2)S1 | -14.1% | 7.8% | -18.2% | -10.3%[10 µM] | -19.0 | ?
S=C(Nc1ccc(Br)cc1Cl)Nn1cnnc1 | . | 14.5% | 8.6% | -47.4% | . | 7.94µM*
CCCCC(=O)Nc1ccc2c3c(cccc13)C(=O)N2CC | -15.4% | ? | -3.8% | -9.5% | 23.3 | 7.08µM*
CCCn1c(N2CCN(CC(=O)NCc3cccs3)CC2)nc2ccccc21 | -9.8% | -29.8% | 7.4% | 0.2%[10 µM] | -86.9* | ?
CCC12CN(C(=O)c3ccc(C)cc3)CC(CC)(CN(C(=O)c3ccc(C)cc3)C1)C2=O | -2.4% | -15.7% | 3.1% | -0.3%[10 µM] | -5.6 | -8.2%
COc1ccc(S(=O)(=O)NCCc2ccccc2)cc1 | 3.4% | -10.9% | -4.5% | -11.8% | 23.3 | ?
CC1(C)Cc2c(c(-c3ccccc3)[nH]c(=O)c2C#N)CS1 | ? | 18.0% | -3.4% | 2.7% | -8.3 | 28.2µM*
NC(=O)CSCc1nc2ccccc2s1 | ? | -6.4% | 3.2% | 4.3% | ? | 7.94µM*
Cc1nc(N2CCC(C(N)=O)CC2)c2nnn(Cc3ccccc3)c2n1 | -3.6% | -9.8% | -3.3% | -14.6% | 28.6 | -12.1%
Cc1cc(C)c(S(=O)(=O)Nc2ccc3c4c(cccc24)CC3)c(C)c1 | -13.4% | ? | 1.2% | -73.1% | -88.4* | ?
Cc1c(C(=O)N/N=C/c2ccc(N(C)C)cc2)[nH]c2ccc(Cl)cc12 | -18.1% | -7.1% | 9.2% | -53.6%[10 µM] | -113.0* | ?
CC(C)C[C@H](NC(=O)[C@H](Cc1c[nH]c2ccccc12)NC(=O)[C@H](CCCCN)NC(=O)CNC(=O)[C@H](CC(C)C)NC(=O)[C@H](CO)NC(=O)[C@@H](N)Cc1cnc[nH]1)C(=O)NCC(=O)N[C@@H](Cc1cnc[nH]1)C(=O)N1CCC[C@H]1C(=O)N[C@@H](CC(=O)O)C(=O)N[C@@H](CCCCN)C(=O)N[C@@H](Cc1ccccc1)C(=O)O | . | . | 2.8% | . | . | .
Cc1ccc2c(nc3s/c(=C/c4cccs4)c(=O)n32)c1C | 28.2µM* | 11.1% | 7.3% | 8.5% | 7.1 | 14.1µM*
Cc1ccc(S(=O)(=O)NCC2CCC(C(=O)NCCCOC(C)C)CC2)cc1 (centres undefined) | -25.3% | -6.6% | -2.4% | . | ? | 0.708µM*
CC(=O)c1ccc(NC(=O)CSc2nnc(-c3ccco3)c(-c3ccco3)n2)cc1 | . | -16.3%[9.22 µM] | 8.9% | -7.2%[10 µM] | . | 1.41µM*
O=C(C1=NN[C@@H]2C(=O)N(c3cccc(C(F)(F)F)c3)C(=O)[C@H]12)c1cnccn1 | . | 2.0%[9.22 µM] | -0.8% | 1.0%[10 µM] | . | .
CCCCC#Cc1nc(N)c2ncn([C@@H]3O[C@@H](C(=O)NCC)[C@H](O)[C@@H]3O)c2n1 | . | . | . | -16.3%[1.9 µM] | . | .
